Shiga inhibitor – Shiga toxin inhibition. 9.2% of 290,000 active. AID 2315. inhibition, % at 38.7 µM. Vero cells, Shiga toxin protein synthesis inhibition reporter; in the data active means inhibition mostly above about 28%, no sharp cut-off; inactive means mostly below about 43%
AMA1 RON2 block – inhibitors of Plasmodium falciparum AMA1-RON2 interaction. AlphaScreen AMA1-biotinylated RON2 peptide binding. Potency, µM (top dose mostly 58.2 µM), actives largely listed as inhibitors. 0.2% of 360,000 active. AID 720542; further: nearly all actives have a fitted effect of over 45% in size
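AMA1 (3D7) with his tag at 25 nM final met compounds first, then biotinylated RON2 peptide at 25 nM; detection used donor plus acceptor beads, 10 µg/mL apiece, read by AlphaScreen after 30 min at room temperature.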
Pf growth 48h – inhibits P. falciparum growth in the first generation, 48 h. 5.9% of 310,000 active. P. falciparum luciferase growth in erythrocytes, 48 h. Potency, µM (top dose mostly 28.7 µM), actives largely listed as inhibitors
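Cell-based growth assay: transgenic P. falciparum expressing firefly luciferase, cultured in red cells within RPMI 1640 containing 0.5% w/v Albumax, 24 mM bicarbonate and gentamycin. A drop in luciferase activity indicates inhibition.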
Cycloheximide cs – counter-screen for Shiga toxin inhibitors: cycloheximide protein synthesis inhibition; max response, %; 12% of 300,000 active; cell reporter, cycloheximide protein synthesis inhibition counterscreen; in the data active means max response mostly above about 13%, no sharp cut-off; inactive means mostly below about 14%; further: read at 38.3 µM for the half of the compounds with a filed dose
SARS PLpro yeast – blocks SARS-CoV papain-like protease in a yeast assay. S. cerevisiae expressing SARS-CoV PLpro, growth rescue. Potency, µM (top dose mostly 32.9 µM), most hits filed as activators. 0.19% of 330,000 active; calls by dose curve; further: nearly all actives have a fitted effect of over 55% in size
Pf growth 96h – inhibits malaria parasite growth, 96 h; P. falciparum luciferase reporter growth, 96 h; Potency, µM (top dose mostly 28.7 µM), most hits filed as inhibitors; 6.9% of 320,000 active
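Two parasite generations (96 h, 37 C, 5% CO2) of compound exposure in infected erythrocytes (0.05% parasitemia, 2% hematocrit). Luciferase-reporter P. falciparum; decreased luminescence indicates inhibited growth, aimed at apicoplast-acting delayed death.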
Each line names hits and unclear results; the compound was inactive in the other large screens. A selection: hits, their analogues and other compounds. The true share with any hit is near 19%. Unless noted, the call rests on the fitted dose curve; in most records, active means well fitted curve in the direction sought with a large enough effect; inconclusive means small, poorly fitted or top-dose-only effect, or another doubt; inactive means no such curve, though single readings can be large; an effect the other way counts as inactive or inconclusive.

O=C(NCc1ccccn1)/C(=C/c1ccco1)NC(=O)c1ccccc1	Pf growth 96h inconclusive
O=C(Nc1c(C(=O)Nc2ccc3c(c2)OCCO3)cnn1-c1ccccc1Cl)c1ccco1	Shiga inhibitor 149, Cycloheximide cs 77 (no result: Pf growth 96h)
COc1ccc(C(=O)NNC(=O)C(=O)/C=C(\O)c2ccc(C)cc2)cc1	none
Cc1nnsc1SCC(=O)O	none
C/C(=N/NC(=O)CN1CCN(S(=O)(=O)c2ccc(C)cc2)CC1)c1ccco1	none
O=C(CSc1cccc[n+]1[O-])c1ccccc1Br	Pf growth 96h inconclusive
CC(=O)c1c(C)oc(C)c1CSCc1ccc(C(=O)O)o1	none
CCOc1ccc(C(C)NC(=S)NC2CCCCC2)cc1 (stereo not drawn)	Pf growth 48h inconclusive, Pf growth 96h inconclusive
CCCCCCCNC(=O)C1(CC2CC(c3cccc(Br)c3)=NO2)CCN(C(=O)OC(C)(C)C)CC1 (stereo not drawn)	Pf growth 48h inconclusive, Cycloheximide cs 15.2, Pf growth 96h 4.65µM
O=c1cc(-c2ccc(O)c(O)c2)oc2cc(O)c(C3OC(CO)C(O)C(O)C3O)c(O)c12 (stereo not drawn)	AMA1 RON2 block inconclusive
Cc1ccc(C(=O)NCCCN2CCOCC2)cc1	none (no result: Shiga inhibitor, Pf growth 48h, Cycloheximide cs, SARS PLpro yeast, Pf growth 96h)
CC(C)CCNC(=O)CCc1nnc2ccc(N3CCC(C)CC3)nn12	Pf growth 96h inconclusive
CC(C)(C)SCCNC(=O)CN(c1ccc(F)cc1)S(=O)(=O)c1ccccc1	Pf growth 48h inconclusive
CC(C)C(NC(=O)c1ccc(Cl)cc1Cl)C(=O)NCCc1ccccn1 (stereo not drawn)	none (no result: Shiga inhibitor, Cycloheximide cs)
Cc1ccc(CNC(=O)CNC(=O)c2ccc(Br)o2)cc1	none
Cc1ccc(-n2nc3c(Cl)nnc(C)c3c2C)cc1	Pf growth 48h 0.415µM, Pf growth 96h 0.329µM
COC(=O)C1N[C@@H]([C@@H](NC(=O)COc2ccccc2)C(=O)Nc2ccc(OC)cc2)SC1(C)C (stereo partly drawn)	none (no result: Shiga inhibitor, Pf growth 48h, Cycloheximide cs, SARS PLpro yeast, Pf growth 96h)
COc1cc(O)c(C(CC(=O)N2CCCC(C)C2)c2ccc(N(C)C)cc2)c(OC)c1 (stereo not drawn)	AMA1 RON2 block inconclusive, Pf growth 48h inconclusive, Pf growth 96h inconclusive
CCOC(=O)C1=C(Cn2cnc3ccccc32)NC(=O)NC1c1ccc(OC)cc1 (stereo not drawn)	Pf growth 96h inconclusive (no result: Pf growth 48h)
Oc1cccc(/C=N/Nc2ncnc3c2ncn3Cc2ccccc2)c1	Shiga inhibitor 53, Cycloheximide cs 18, Pf growth 96h inconclusive
O=C(CN1CCN(c2ccc(O)cc2)CC1)Nc1cc(S(=O)(=O)N2CCCCC2)ccc1Cl	Pf growth 96h 9.3µM
NC(=O)c1ccc(Oc2cccc3cccnc23)c([N+](=O)[O-])c1	none
O=S(=O)(Nc1ccc2c(c1)OCCO2)c1ccc(F)cc1	none (no result: Pf growth 48h)
O=C(CCN1CCCC1=O)NC1CCCc2c1cnn2-c1ccccc1F (stereo not drawn)	Pf growth 96h inconclusive
COc1cc2ccccc2cc1C(=O)Nc1cccnc1	Shiga inhibitor 76, Cycloheximide cs 33 (no result: Pf growth 96h)
Fc1ccc(C(c2nnnn2Cc2cccs2)N2CCN(c3ccccc3)CC2)cc1 (stereo not drawn)	AMA1 RON2 block inconclusive, Pf growth 48h inconclusive
O=C(C1=C(O)C(=O)N(CCCn2ccnc2)C1c1cccc(Br)c1)c1ccco1 (stereo not drawn)	none
COc1ccc(CN2CCN(Cc3ccc(C(F)(F)F)cc3)CC2)c(OC)c1	AMA1 RON2 block 25.1µM
CCN(CC)S(=O)(=O)c1cccc(NC(=O)C2SC(=Nc3ccc(C)cc3C)C(C(=O)NCC3CCCO3)=C2N)c1 (stereo not drawn)	Pf growth 48h 9.3µM (no result: Pf growth 96h)
Cc1c(Cc2ccccc2)c(=O)oc2c(C)c(OC(C)C(=O)NCC3CCC(C(=O)O)CC3)ccc12 (stereo not drawn)	Pf growth 48h inconclusive, Pf growth 96h 13.1µM
Cc1ccc(NC2CCCN(C(=O)Cc3nonc3C)C2)cc1C (stereo not drawn)	Pf growth 96h inconclusive
COc1ccc(NC(=O)c2cc(C)no2)cc1	Shiga inhibitor 72, Cycloheximide cs 36
N#C/C(=C\C=C\c1ccccc1)C(=O)N1CCCC1	Shiga inhibitor 70, Pf growth 48h 7.4µM, Cycloheximide cs 22, Pf growth 96h inconclusive
N#CC(CC(=O)c1ccc(F)cc1)c1ccc2c(c1)OCO2 (stereo not drawn)	none
O=C(Nc1nccs1)c1ccc(-c2cccc([N+](=O)[O-])c2)o1	Pf growth 48h inconclusive, Cycloheximide cs 23.5
O=[N+]([O-])c1ccc(N2CCN(c3ccccn3)CC2)c(Cl)c1	Shiga inhibitor 58.7, AMA1 RON2 block inconclusive, Pf growth 48h inconclusive, Pf growth 96h inconclusive
Cc1ccc(/C=C/C(=O)N2CCN(S(=O)(=O)c3ccc(C)c(C)c3)CC2)o1	Pf growth 48h inconclusive, Pf growth 96h 5.9µM
c1csc(C2=NNC(=NC3CCCCC3)SC2)c1	Shiga inhibitor 75, Cycloheximide cs 37
O=C(Nc1ccccc1)Nc1cc(OCC(F)(F)F)cc(OCC(F)(F)F)c1	Pf growth 48h 2.62µM, SARS PLpro yeast inconclusive, Pf growth 96h 3.29µM
Cc1cc(C)c2c(N)c(C(=O)c3ccc(Cl)c(Cl)c3)sc2n1	Shiga inhibitor 81.6
COc1ccc(/C=N/NC(=O)c2ccc(N)cc2)cc1Cn1cc([N+](=O)[O-])cn1	Pf growth 96h 11.7µM
O=C(NC1CCCCC1)C(c1ccc(Cl)cc1)N(C(=O)c1cnccn1)c1ccc2c(c1)OCO2 (stereo not drawn)	Pf growth 48h 10µM
O=C(Nc1ccc(C(=O)O)cc1)Nc1cccc2ccccc12	none
O=[N+]([O-])c1cccc(N/N=C/c2cc([N+](=O)[O-])ccc2O)c1	Shiga inhibitor 48.6, Cycloheximide cs 28.2
Cc1cc(C2=NNC(=NC3CCCCC3)SC2)c(C)n1-c1c(C)n(C)n(-c2ccccc2)c1=O	Pf growth 48h 6.6µM, Pf growth 96h 13µM
COCCNC(=O)c1cccc(OC2CCN(Cc3ccc(OC(F)F)cc3)CC2)c1	none
O=C(N/N=C/c1ccccc1F)c1ccccc1OCc1ccccc1	Shiga inhibitor 74.5, Pf growth 48h inconclusive, Cycloheximide cs 20.2
Cc1ccccc1C(=O)OCn1nnc2ccccc2c1=O	SARS PLpro yeast inconclusive, Pf growth 96h 8.3µM
COc1ccc(-c2nnc(SCC(=O)N3CCOCC3)o2)cc1	Shiga inhibitor 122 (no result: Pf growth 96h)
CC1CCCN(C(=O)c2ccc([N+](=O)[O-])o2)C1 (stereo not drawn)	Pf growth 48h 13µM, Pf growth 96h inconclusive
O=[N+]([O-])c1ccc2c(c1)C(N1CCOCC1)/C(=C/COc1ccc(Cl)cc1Cl)O2 (stereo not drawn)	Pf growth 48h 12µM, Pf growth 96h inconclusive
COc1cccc(-c2cc(C(=O)Nc3cc(C)n(Cc4ccc(Cl)cc4)n3)no2)c1	Pf growth 48h 10µM
Cc1nn(-c2ccccc2)c(Cl)c1CN(C(=O)CCl)c1cccc2ccccc12	Pf growth 48h 3.7µM, Cycloheximide cs 12.0, Pf growth 96h inconclusive
Cc1cc(C(=O)NCC(=O)OC(C)C(=O)N2CCOCC2)ccc1[N+](=O)[O-] (stereo not drawn)	Pf growth 48h inconclusive, Pf growth 96h 7.4µM (no result: Shiga inhibitor, Cycloheximide cs)
Cc1c(C(=O)N2CCN(C(=O)c3ccco3)CC2)sc2nc(-c3ccc(F)cc3)cn12	Pf growth 48h inconclusive, Pf growth 96h inconclusive
O=C(/C=C/Nc1ccccc1)c1ccccc1	Cycloheximide cs 27, Pf growth 96h 7.4µM (no result: Pf growth 48h)
COc1cc(SC)ccc1C(=O)Nc1ccc(C)cc1	Shiga inhibitor 69, Cycloheximide cs 36, Pf growth 96h inconclusive
CCS(=O)(=O)N1CCN(S(=O)(=O)c2ccccc2[N+](=O)[O-])CC1	none
Cc1nsc(Nc2ccc([N+](=O)[O-])cc2)c1C#N	none
FC(F)(F)c1ccccc1NC(=S)N/N=C1\CC2CC=CC12 (stereo not drawn)	Shiga inhibitor 77.1, Pf growth 48h inconclusive, Cycloheximide cs 23.2, Pf growth 96h inconclusive
O=C(Cc1ccccn1)c1ccc(Cl)cc1	Pf growth 48h inconclusive, Pf growth 96h inconclusive (no result: Shiga inhibitor, Cycloheximide cs)
